Laboratory results: PubChem BioAssay AID1159580 (chemical genetic matrix, 2015)
Several values for one entry are separate records, joined by “and”; a condition that tells them apart may be missing. Equal entries are not always repeated. About 2,000 (36%) of roughly 5,500 compounds were called active. Not shown: some 18% with an inconclusive outcome. No stated cut-off is given here; in the data, active means normalized growth mostly below about 0.91 (no sharp cut-off); inconclusive means no clear call, values can overlap the other calls; inactive means mostly above about 0.92. The list shows a part of the results.

Test: chemical genetic growth profiling, strain panel (AID 1159580);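 further: tested at 20 µM; growth read once vehicle control cultures reached saturation at 30 °C; 1 = growth at the plate median or of vehicle wells; lower values mean less growth of the strain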
Conditions: growth OD

Measured: normalized growth

CCCOc1ccccc1-c1nc2n[nH]nc2c(=O)[nH]1
inactive: S. cerevisiae deletion strains, locus YJL187C, strain SWE1 (second series), hits give low values 0.992 | S. cerevisiae deletion strains, locus YJL187C, strain SWE1, hits give low values 1 | S. cerevisiae deletion strains, locus YJR043C, strain POL32, hits give low values 0.995 | S. cerevisiae deletion strains, locus YJR075W, strain HOC1, hits give low values 0.979 | S. cerevisiae deletion strains, locus YKL009W, strain mrt4, hits give low values 1 | S. cerevisiae deletion strains, locus YKL068W, hits give low values 0.999 | S. cerevisiae deletion strains, locus YKL085W, strain MDH1 (second series), hits give low values 1 | S. cerevisiae deletion strains, locus YKL085W, strain MDH1, hits give low values 1 | S. cerevisiae deletion strains, locus YKL160W, strain elf1, hits give low values 0.974 | S. cerevisiae deletion strains, locus YKL190W, strain CNB1, hits give low values 1 | S. cerevisiae deletion strains, locus YKR001C, strain vps1, hits give low values 1.01 | S. cerevisiae deletion strains, locus YKR026C, strain gcn3, hits give low values 1 | S. cerevisiae deletion strains, locus YKR091W, strain srl3, hits give low values 1 | S. cerevisiae deletion strains, locus YLL001W, strain dnm1, hits give low values 0.995 | S. cerevisiae deletion strains, locus YLL026W, hits give low values 1.01 | S. cerevisiae deletion strains, locus YLL041C, strain sdh2, hits give low values 0.994 | S. cerevisiae deletion strains, locus YLR027C, strain aat2, hits give low values 1.01 | S. cerevisiae deletion strains, locus YLR039C, strain RIC1, hits give low values 1.05 | S. cerevisiae deletion strains, locus YLR058C, strain SHM2, hits give low values 0.997 | S. cerevisiae deletion strains, locus YLR102C, strain apc9, hits give low values 1.01 | S. cerevisiae deletion strains, locus YLR221C, strain rsa3, hits give low values 0.995 | S. cerevisiae deletion strains, locus YLR258W, strain gsy2, hits give low values 1.03 | S. cerevisiae deletion strains, locus YLR262C, strain YPT6 (second series), hits give low values 0.997 | S. cerevisiae deletion strains, locus YLR262C, strain YPT6, hits give low values 1.02 | S. cerevisiae deletion strains, locus YLR268W, strain sec22, hits give low values 1.01 | S. cerevisiae deletion strains, locus YLR320W, strain mms22, hits give low values 1.02 | S. cerevisiae deletion strains, locus YLR330W, strain CHS5, hits give low values 1.01 | S. cerevisiae deletion strains, locus YLR342W, strain FKS1 (second series), hits give low values 1.04 | S. cerevisiae deletion strains, locus YLR342W, strain FKS1, hits give low values 1.01 | S. cerevisiae deletion strains, locus YLR357W, strain rsc2, hits give low values 1.01 | S. cerevisiae deletion strains, locus YLR370C, strain arc18, hits give low values 0.996 | S. cerevisiae deletion strains, locus YLR371W, strain rom2, hits give low values 1.02 | S. cerevisiae deletion strains, locus YLR384C, strain iki3, hits give low values 1 | S. cerevisiae deletion strains, locus YLR418C, strain cdc73, hits give low values 1.02 | S. cerevisiae deletion strains, locus YML016C, strain PPZ1, hits give low values 1 | S. cerevisiae deletion strains, locus YML032C, strain rad52, hits give low values 1.02 | S. cerevisiae deletion strains, locus YML120C, strain ndi1, hits give low values 0.997 | S. cerevisiae deletion strains, locus YML124C, strain tub3, hits give low values 1 | S. cerevisiae deletion strains, locus YMR058W, strain fet3, hits give low values 1.01 | S. cerevisiae deletion strains, locus YMR078C, strain ctf18, hits give low values 1.01 | S. cerevisiae deletion strains, locus YMR125W, strain sto1, hits give low values 1.01 | S. cerevisiae deletion strains, locus YMR129W, hits give low values 1 | S. cerevisiae deletion strains, locus YMR205C, strain PFK2, hits give low values 1.03 | S. cerevisiae deletion strains, locus YMR223W, strain ubp8, hits give low values 1.01 | S. cerevisiae deletion strains, locus YMR231W, strain pep5, hits give low values 1.01 | S. cerevisiae deletion strains, locus YMR307W, strain GAS1, hits give low values 1.08 and 0.984 | S. cerevisiae deletion strains, locus YNL067W, strain RPL9B, hits give low values 1 | S. cerevisiae deletion strains, locus YNL071W, strain lat1, hits give low values 1 | S. cerevisiae deletion strains, locus YNL153C, strain GIM3, hits give low values 1.04 | S. cerevisiae deletion strains, locus YNL175C, strain NOP13, hits give low values 1.02 | S. cerevisiae deletion strains, locus YNL197C, strain WHI3, hits give low values 1.01 | S. cerevisiae deletion strains, locus YNL209W, strain ssb2, hits give low values 1 | S. cerevisiae deletion strains, locus YNL224C, strain SQS1, hits give low values 1 | S. cerevisiae deletion strains, locus YNL233W, strain BNI4, hits give low values 0.995 | S. cerevisiae deletion strains, locus YNL248C, strain rpa49, hits give low values 0.957 | S. cerevisiae deletion strains, locus YNL250W, strain rad50, hits give low values 1 | S. cerevisiae deletion strains, locus YNL271C, strain bni1, hits give low values 1.01 | S. cerevisiae deletion strains, locus YNL298W, strain CLA4, hits give low values 1.02 | S. cerevisiae deletion strains, locus YNL307C, strain MCK1, hits give low values 1.02 | S. cerevisiae deletion strains, locus YNL322C, strain KRE1 (second series), hits give low values 0.998 | S. cerevisiae deletion strains, locus YNR049C, strain mso1, hits give low values 1 | S. cerevisiae deletion strains, locus YNR052C, strain pop2, hits give low values 1.01 | S. cerevisiae deletion strains, locus YOL006C, strain TOP1, hits give low values 1 | S. cerevisiae deletion strains, locus YOL012C, strain htz1 1.16 | S. cerevisiae deletion strains, locus YOL147C, strain pex11, hits give low values 1.01 | S. cerevisiae deletion strains, locus YOR001W, strain rrp6, hits give low values 0.971 | S. cerevisiae deletion strains, locus YOR061W, strain CKA2, hits give low values 1.01 | S. cerevisiae deletion strains, locus YOR069W, strain VPS5, hits give low values 1 | S. cerevisiae deletion strains, locus YOR070C, strain gyp1, hits give low values 0.999 | S. cerevisiae deletion strains, locus YOR080W, strain dia2, hits give low values 1.01 | S. cerevisiae deletion strains, locus YOR083W, strain WHI5 (second series), hits give low values 1.02 | S. cerevisiae deletion strains, locus YOR083W, strain WHI5, hits give low values 0.962 | S. cerevisiae deletion strains, locus YOR106W, strain vam3, hits give low values 0.981 | S. cerevisiae deletion strains, locus YOR136W, strain idh2, hits give low values 1.01 | S. cerevisiae deletion strains, locus YOR144C, strain elg1, hits give low values 1.01 | S. cerevisiae deletion strains, locus YOR184W, strain ser1, hits give low values 1.01 | S. cerevisiae deletion strains, locus YOR265W, strain rbl2, hits give low values 1 | S. cerevisiae deletion strains, locus YOR270C, strain vph1, hits give low values 0.98 | S. cerevisiae deletion strains, locus YOR290C, strain snf2, hits give low values 0.992 | S. cerevisiae deletion strains, locus YOR316C, strain cot1, hits give low values 1.01 | S. cerevisiae deletion strains, locus YPL051W, strain arl3, hits give low values 0.991 | S. cerevisiae deletion strains, locus YPL078C, strain atp4, hits give low values 0.981 | S. cerevisiae deletion strains, locus YPL106C, strain sse1, hits give low values 1.02 | S. cerevisiae deletion strains, locus YPL240C, strain hsp82, hits give low values 1.01 | S. cerevisiae deletion strains, locus YPR119W, strain clb2, hits give low values 1.01 | S. cerevisiae deletion strains, locus YPR141C, strain kar3, hits give low values 1 | S. cerevisiae deletion strains, locus YPR163C, strain tif3, hits give low values 1.02 | S. cerevisiae deletion strains, locus YPR167C, strain met16, hits give low values 1.02 | S. cerevisiae deletion strains, strain wtn01, hits give low values 1.02 | S. cerevisiae strains, strain wild type, hits give low values 1.01
